# Results as given in PubChem BioAssay AID2685 (National Center for Advancing Translational Sciences (NCATS), 2010).
# Screen size: about 320,000 compounds; about 2,100 (0.66%) were called active. Not shown: some 53% with an inconclusive outcome. Calls come from the whole dose curve; as a rule, active = well fitted inhibition curve with a large enough effect in the signal ratio, with a control signal flat (not every such curve was filed as active); inconclusive = small, poorly fitted or top-dose-only effect, or effect the other way, or a change in a side signal; inactive = flat fitted curve, though single readings scatter; the % refers to the signal ratio. The sample as a whole holds a higher share of actives than the screen did.
# Experiment: qHTS Assay for Lipid Storage Modulators in Drosophila S3 Cells;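 for cell number change: cells counted by Cell Tracker Red CMTPX staining in the red channel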; for lipid storage change, negative = inhibition: % is set by controls: 0 for no effect and ±100 for the full control effect
# Settings: BODIPY lipid droplet fluorescence, 18-24 h, cells fed with added oleic acid; cell number change: measured here: cell count max response; series mostly up to 46.1 µM; lipid storage change, negative = inhibition: at the top concentration
# Outline: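 Drosophila S3 cells loaded with oleic acid (400 uM, as added) and compounds at several concentrations; lipid droplets imaged by 488-nm laser-scanning cytometry, 500–530 nm intensity and object ratio to cell channel. Percent activity normalized to 20 uM Triacsin C.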
# Potency is the fitted concentration of half-maximal effect.
Compound,"lipid storage change, negative = inhibition",cell number change,Potency,outcome
COc1ccc(Cc2noc(CN3CCN(Cc4csc(C)n4)CC3)n2)cc1OC,19.7% (inactive),3.13%,–,–
COC(=O)Cn1c(=O)cnc2ccccc21,–,11.6%,16.4 µM (active),–
CCOC(=O)c1sc(=S)n(-c2ccccc2)c1N,-10% (inactive),-17.5%,–,–
Cc1ccc(N/C(CSC(N)=O)=N/S(=O)(=O)c2ccccc2)cc1,–,–,16.4 µM (active),–
COc1ccc(/C=C/C(=O)c2ccc(O)cc2)cc1,0.146% (inactive),-13.4%,–,–
COc1ccc(/C=N/NC(=O)CCN2CCCCC2c2cccnc2)cc1Cn1cc([N+](=O)[O-])cn1 (stereo unspecified),-4.04% (inactive),-16.7%,–,–
O=C(O)c1cnn(-c2ccccc2)c1-c1ccncc1,–,–,–,inactive
COc1ccccc1-c1nn(-c2ccccc2)cc1C(=O)N1CCN(C(=O)c2ccco2)CC1,4.65% (inactive),3.39%,–,–
O=c1[nH]c(/C=C/c2cccc3ccccc23)nc2ccccc12,-10.1% (inactive),1.01%,–,–
CCOC(=O)N1CCN(c2c(N3CCN(c4ccc(OC)cc4)CC3)c(=O)c2=O)CC1,2.64% (inactive),5.73%,–,–
CN(C)S(=O)(=O)c1ccc(C(=O)NCCSc2ccc(Br)cc2)cc1,–,20%,–,inactive
CN1CCN(S(=O)(=O)c2ccc(Nc3cccc(Cl)c3)c([N+](=O)[O-])c2)CC1,10.8% (inactive),8.16%,–,–
CCN(CC)c1ccc(/C=C2\CCC(/C=C(\C#N)C(=O)Nc3ccccc3F)=C2N2CCOCC2)cc1,–,1.95%,0.58 µM (active),–
Cc1ccc(NC(=O)COC(=O)CCc2ccc(S(=O)(=O)N3CCOCC3)cc2)c(C)c1,–,16.8%,–,inactive
COc1ccc(C(=O)NCC2(c3ccccc3)CCOCC2)cc1,–,16.9%,–,inactive
CC(=O)NC12CC3CC(C1)CC(C(=O)Nc1nc4ccc(S(C)(=O)=O)cc4s1)(C3)C2,4.01% (inactive),-1.02%,–,–
COc1cc(CNCCSc2nnnn2C)cc(Br)c1OCc1ccccc1,7.07% (inactive),-4.04%,–,–
Oc1[nH]c2ccccc2c1N=Nc1c(F)c(F)c(C(F)(F)F)c(F)c1F,-3.87% (inactive),14.6%,–,–
CC(=O)N1N=C(c2c(-c3ccccc3)c3cc(C)ccc3[nH]c2=O)CC1c1ccco1 (stereo unspecified),21.2% (inactive),–,–,–
COC(=O)C1(C(C[N+](=O)[O-])c2ccco2)C(=O)NCC1c1ccccc1 (stereo unspecified),–,–,–,inactive
Cc1ccc2nc(-c3ccccc3)c(-c3ccccc3)nc2c1,21.7% (inactive),8.82%,–,–
CCN1C(=O)[C@H]2[C@@H](c3ccc(-c4ccc(OC)cc4)c(OC)c3)N3CCCC[C@@]3(C(=O)OC)[C@H]2C1=O,–,-0.765%,5.8 µM (active),–
Cc1ccnc2c1ccc1c(C)ccnc12,-13.5% (inactive),-0.829%,–,–
Cc1cc(C(=O)NC2CCCCC2)c(C)n1-c1ccc(F)cc1,6.96% (inactive),2.04%,–,–

Compound,"lipid storage change, negative = inhibition",cell number change,Potency,outcome
O=C(Nc1cccc(NC(=O)c2ccccc2Cl)c1)c1ccc([N+](=O)[O-])o1,–,–,–,inactive
COCCCN(C(=O)c1ccccc1)c1nc(-c2ccc(OC)cc2)cs1,–,5.82%,9.2 µM (active),–
O=C(CCOc1ccccc1)N1CCN(S(=O)(=O)c2cccs2)CC1,–,5.86%,–,inactive
CCCCC1CCC(C(=O)N(C)CC(=O)Nc2cccc(OC)c2)CC1 (stereo unspecified),1.23% (inactive),-0.846%,–,–
O=C(O)C1CCN(C(=O)c2ccccc2Cl)CC1,–,6.2%,18.4 µM (active),–
Cc1ccccc1CSCCNC(=O)CSCc1ccc([N+](=O)[O-])cc1,13% (inactive),-11.7%,–,–
COc1ccc(/C=C2/SC(=O)N(CC(O)Cn3c4ccccc4c4ccccc43)C2=O)cc1 (stereo unspecified),-0.27% (inactive),-7.54%,–,–
CN(C)S(=O)(=O)c1ccc2c(c1)/C(=C/c1cc3c([nH]1)CCCC3)C(=O)N2,–,2.43%,5.17 µM (active),–
CC(C)(C)C1CCC(=O)N(CCSc2ccccc2)CC1 (stereo unspecified),–,-4.53%,6.51 µM (active),–
CC(=O)N(Cc1ccco1)C1(C(=O)NC2CCCCC2)CCCCC1,1.16% (inactive),-0.0608%,–,–
O=[N+]([O-])c1ccc(Cl)c(/C=N/N2CCN(Cc3ccccc3)CC2)c1,12.3% (inactive),-3.29%,–,–
COc1ccc([N+](=O)[O-])cc1NC(=O)c1cccnc1,-20.3% (inactive),9.82%,–,–
CCOC(=O)N1CCN(C(=O)c2oc3ccc(S(=O)(=O)N4CCCCC4)cc3c2C)CC1,–,–,–,inactive
CC(C#N)Sc1nnc(-c2ccccc2F)n1C1CC1 (stereo unspecified),–,7.26%,–,inactive
C=CCSc1nc(O)c(CC)c(=O)n1C(C)CC (stereo unspecified),2.71% (inactive),-4.8%,–,–
CC1(C)N=C(/C=N/O)CN1O,–,1.43%,6.51 µM (active),–
COc1ccc(CCNc2c(C=O)c(=O)[nH]c3ccccc23)cc1OC,–,–,–,inactive
Cc1ccn(CC(C)C(=O)O)n1 (stereo unspecified),0.546% (inactive),3.92%,–,–
c1ccc(C[n+]2c(-c3ccccc3)csc2Nc2ccccc2)cc1,1.38% (inactive),-10.6%,–,–
CC(C(=O)NC1=NCCS1)N1C(=O)C2CC=CCC2C1=O (stereo unspecified),–,-25.7%,29.1 µM (active),–
O=C(Nc1ccc(F)cc1)c1ccc2[nH]c(=O)c(=O)[nH]c2c1,–,25.6%,–,inactive
CCn1c(=O)c2cc(C(=O)N(C)CC(OC)OC)sc2c2ccccc21,2.97% (inactive),7.22%,–,–
O=C(Oc1ccc(N(C(=O)c2ccncc2)S(=O)(=O)c2ccc(F)cc2)cc1)c1ccncc1,–,–,–,inactive
CCn1c(=O)c2sccc2n2c(CCCC(=O)NC3CCN(Cc4ccccc4)CC3)nnc12,-11.5% (inactive),–,–,–

Compound,"lipid storage change, negative = inhibition",cell number change,Potency,outcome
CCOC(=O)C1CCCN(CCC(=O)Nc2ccc(C)c(C)c2)C1 (stereo unspecified),–,17%,–,inactive
O=C(NCc1ccc(N2CCCC2=O)cc1)c1ccc(F)cc1,0.839% (inactive),1.24%,–,–
O=C(O)c1ccc(NC2=C(N3CCOCC3)C(=O)c3ccccc3C2=O)cc1,-9.76% (inactive),-2.96%,–,–
Cc1ccc(-c2csc3ncnc(SCC(=O)c4ccc5c(c4)OCCO5)c23)cc1,–,-23.9%,5.17 µM (active),–
O=C(CN1C(=O)CCS(=O)(=O)c2ccccc21)NCc1ccc2c(c1)OCO2,14.7% (inactive),-18.6%,–,–
COCCC(=O)N1CCC(Oc2ccc(C(=O)NCCc3cnn(C)c3)cc2)CC1,–,8.02%,–,inactive
CCc1cc(C(=O)OC)c(NC(=O)CC2Nc3cc(C)c(C)cc3NC2=O)s1 (stereo unspecified),9.56% (inactive),-3.56%,–,–
CCCCC1=CC2=CC(=O)C(C)(OC(=O)CC)C(=O)C2=CN1CCCCO (stereo unspecified),0.621% (inactive),9.55%,–,–
Cc1ccc(-c2csc(NC(=O)C3=COCCO3)n2)cc1,12.5% (inactive),-0.453%,–,–
CSc1nc(-c2ccc(Cl)cc2Cl)[nH]c(=O)c1C#N,–,-67%,32.6 µM (active),–
O=C(Nc1cccc(C(F)(F)F)c1)c1cc(-c2ccco2)on1,26.8% (inactive),7.92%,–,–
CC(=O)Cc1nsc(NC(=O)c2ccc(-c3cc(Cl)ccc3Cl)o2)n1,12.3% (inactive),15.1%,–,–
CSc1nnc(-c2ccncc2)n1CCCN1CCCC1=O,–,-16.4%,0.731 µM (active),–
N#C/C(=C(/O)c1ccc([N+](=O)[O-])o1)c1nc2ccccc2[nH]1,-16.9% (inactive),-1.26%,–,–
COc1ccc(/C=N\NC(=O)COc2ccc(Cl)cc2Cl)c(C(=O)O)c1OC,3.57% (inactive),11.7%,–,–
C/C=C/COC(=O)C1=C(C)NC(=O)NC1c1ccc2c(c1)OCO2 (stereo unspecified),–,9.12%,–,inactive
CCSc1ccc(-c2ccco2)nn1,0.907% (inactive),13.6%,–,–
Cc1ccc(C(=O)N[C@H](C(=O)OCc2nnc(-c3ccccc3)o2)C(C)C)cc1,–,-21.1%,–,inactive
Cc1ccccc1-n1c(SCC(=O)O)nc2sc3c(c2c1=O)CCCC3,–,–,–,inactive
COc1cc2c(cc1OC)CN(c1ccc3ccccc3n1)CC2,–,-10.9%,14.6 µM (active),–
Cn1cccc1/C=C(/C#N)C(N)=S,10.6% (inactive),0.988%,–,–
Cc1ccc(Cn2nnc3c(=O)[nH]c(C4CCN(S(=O)(=O)c5ccccc5)CC4)nc32)cc1,-14.5% (inactive),–,–,–
Cc1ccc(CSc2ncnc3c2cnn3-c2ccc(C)cc2)cc1,-9.41% (inactive),-6.49%,–,–
CCCNC(=O)C1CCC(CNS(=O)(=O)c2cccc3nsnc23)CC1 (stereo unspecified),–,–,–,inactive

Compound,"lipid storage change, negative = inhibition",cell number change,Potency,outcome
COc1ccc(CCNC(=O)c2ccc3c(c2)NC(=O)C(CSCc2cc(C)ccc2C)N3)cc1OC (stereo unspecified),–,3.36%,23.1 µM (active),–
CC(C)NCCOCCSc1ccc(Cl)cc1,–,-7.67%,20.6 µM (active),–
CCOC(=O)C1CCCN(C2CC(=O)N(c3ccc(C(C)C)cc3)C2=O)C1 (stereo unspecified),-14.3% (inactive),15.9%,–,–
Cc1ccc(S(=O)(=O)NC(=O)Nc2ccc(OC(F)F)cc2)cc1,-3.81% (inactive),7.38%,–,–
O=C(Cn1cc(S(=O)(=O)Cc2ccccc2F)c2ccccc21)N1CCOCC1,-4.09% (inactive),9.64%,–,–
CC(=O)c1cccc(NC(=O)NC2CCCc3ccccc32)c1 (stereo unspecified),-3.84% (inactive),-3.38%,–,–
CCS(=O)(=O)c1ccc2oc(Nc3ccc(C(C)C)cc3)nc2c1,-3.92% (inactive),2.93%,–,–
OCCC1CN(Cc2ccncc2)CCN1C1CCCC1 (stereo unspecified),-2.02% (inactive),-1.79%,–,–
CN1C/C(=C/c2ccncc2)C(=O)/C(=C/c2ccncc2)C1,–,15.3%,–,inactive
O=C(c1ccc(-c2ccccc2)c(F)c1)C1CCCN(CCCn2cccn2)C1 (stereo unspecified),-9.68% (inactive),2.71%,–,–
COc1ccc(OC)c(NC2=NC3(CCCC3)N=C(N)N2)c1,–,-7.97%,–,inactive
COc1ccccc1CNC(=O)COC(=O)c1ccc(C)s1,–,8.78%,8.2 µM (active),–
CSCC[C@H](NC(=O)COc1ccc(Cl)cc1)C(=O)N1CCC2(CC1)NCCc1[nH]cnc12,–,–,–,inactive
O=C(O)c1c(Cl)cccc1Cl,3.03% (inactive),4.08%,–,–
COc1ccccc1NS(=O)(=O)c1ccc(C(=O)NCC(c2ccco2)N(C)C)cc1 (stereo unspecified),12.6% (inactive),-9.2%,–,–
COc1ccc(OCC(=O)N/N=C/C2CC=CCC2)cc1 (stereo unspecified),24.9% (inactive),-11.3%,–,–
CCCN(C(=O)c1ccc([N+](=O)[O-])c(C)c1)c1c(N)n(Cc2ccccc2)c(=O)[nH]c1=O,-11% (inactive),-21.6%,–,–
N#C/C(=C/c1ccc(C(=O)O)cc1)C(=O)Nc1ccccc1,-13.8% (inactive),–,–,–
O=C(NNc1nc2c(F)cccc2s1)c1cc(=O)c2ccccc2o1,-15% (inactive),-1.04%,–,–
COc1ccc(C(=O)CCN2CCCC(C)C2)cc1 (stereo unspecified),–,-14.2%,11.6 µM (active),–
COc1cc(C(=O)NC2CC(C)(C)Cc3c2cnn3-c2ccccc2)cc(OC)c1OC (stereo unspecified),6.07% (inactive),9.79%,–,–
CC1=NN(Cc2cc(C(C)(C)C)c(O)c(C(C)(C)C)c2)C(=O)C1,–,-27.5%,16.4 µM (active),–
CCOc1ccccc1N=NC1C(=O)N(C(N)=S)N=C1C (stereo unspecified),-2.42% (inactive),-0.35%,–,–
